High-throughput results deposited in PubChem by National Center for Advancing Translational Sciences (NCATS).
ALDH1A1 inh = inhibitors of human aldehyde dehydrogenase 1A1; Purified ALDH1A1, NADH fluorescence, propionaldehyde substrate; Potency, µM (highest dose often 75.3 µM), for inactives: at the top dose activity, negative = inhibition, actives largely listed as inhibitors; actives 7.3% (n = 220,000); AID 1030;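 note: potency is the fitted concentration of half-maximal effect; plate controls were no enzyme wells and a reference inhibitor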
Target sequence (P00352 whole entry, looked up): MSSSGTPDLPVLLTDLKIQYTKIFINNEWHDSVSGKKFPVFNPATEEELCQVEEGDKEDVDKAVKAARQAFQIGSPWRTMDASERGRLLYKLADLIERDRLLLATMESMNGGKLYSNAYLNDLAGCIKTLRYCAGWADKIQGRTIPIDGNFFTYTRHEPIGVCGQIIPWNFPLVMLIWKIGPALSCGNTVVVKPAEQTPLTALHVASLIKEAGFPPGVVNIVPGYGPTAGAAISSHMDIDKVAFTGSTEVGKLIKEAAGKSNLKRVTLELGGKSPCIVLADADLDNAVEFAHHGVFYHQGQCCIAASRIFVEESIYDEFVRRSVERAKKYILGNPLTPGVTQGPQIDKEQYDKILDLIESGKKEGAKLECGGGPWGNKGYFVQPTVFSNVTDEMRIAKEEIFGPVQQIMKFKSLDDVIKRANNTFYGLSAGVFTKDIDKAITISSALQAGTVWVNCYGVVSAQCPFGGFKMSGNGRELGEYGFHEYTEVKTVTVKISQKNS
HPGD block = inhibitors of human 15-hydroxyprostaglandin dehydrogenase (HPGD); actives 4.3% (n = 150,000); Potency, µM, for the others: at the top dose activity change, negative = inhibition, usual class: inhibitors; AID 894; purified HPGD, NADH fluorescence kinetic, PGE2 substrate; note: potency is the fitted concentration of half-maximal effect
Target sequence (P15428 whole entry, looked up): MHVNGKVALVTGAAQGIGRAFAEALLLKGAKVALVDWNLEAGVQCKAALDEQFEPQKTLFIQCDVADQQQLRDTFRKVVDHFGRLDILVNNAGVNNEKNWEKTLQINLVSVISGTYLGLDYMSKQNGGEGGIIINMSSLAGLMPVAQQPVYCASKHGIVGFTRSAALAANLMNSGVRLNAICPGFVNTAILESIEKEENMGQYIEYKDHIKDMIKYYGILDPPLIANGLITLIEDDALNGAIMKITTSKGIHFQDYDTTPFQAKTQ
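NADH formation kinetics: reaction with 30 uM PGE2 and 1 mM NAD+ (final), 20 nM enzyme, Tris-HCl pH 8 with Tween 20, after 15 min compound preincubation at room temperature. Fluorescence change, last versus first of five reads.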
Lamin A splicing = LMNA splicing modulation. actives 0.01% (n = 200,000). HeLa LMNA splicing GFP/RFP minigene ratio, 48 h. AID 1487. Potency, µM (highest dose often 46.1 µM), inactives show at the highest dose ratio change, negative = inhibition, hits mostly inhibitors; active = well fitted inhibition curve with a large enough effect in the signal ratio, with a control signal flat, not every such curve was filed as active; inconclusive = small, poorly fitted or top-dose-only effect, or effect the other way, or a change in a side signal; the % refers to the signal ratio; note: potency is the fitted concentration of half-maximal effect
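S3 HeLa cells stably expressing lamin A-EGFP splicing minigene plus DsRed2, 600 cells/well, 48 h compound exposure at 37C. Laser-scanning cytometry; analysed as GFP (500-530 nm)/RFP (575-640 nm) total intensity ratio; 0.5% DMSO vehicle.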
12-hLO inh = inhibitors of human 12-lipoxygenase (ALOX12). AID 1452. actives 0.12% (n = 150,000). Potency, µM (highest dose often 57.1 µM), for inactives: at the highest dose activity change, negative = inhibition, actives largely listed as inhibitors. P18054. purified 12-hLO, xylenol orange hydroperoxide absorbance; active = well fitted inhibition curve with a large enough effect; inconclusive = small, poorly fitted or top-dose-only effect; note: potency is the fitted concentration of half-maximal effect; nearly all actives have a fitted effect of over 55% in size
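Hydroperoxide formation by human 12-lipoxygenase from 40 uM arachidonic acid was followed colorimetrically via ferric-xylenol orange complex, using the 573/405 nm absorbance ratio. Enzyme concentration was 150 nM, with 30 min reaction at room temperature.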
PNC inhibitor = inhibitors of perinucleolar compartment assembly; activity change (PNC), negative = inhibition, % at 10 µM; actives 3.1% (n = 140,000); PC3M PTB-GFP, PNC prevalence imaging, 16 h; active compounds read low; AID 2417;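 active = readout at or below -70, meaning at least 70% loss of cells showing the perinucleolar compartment, a nuclear body marking cancer cells; inconclusive = readout between -30 and a set limit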;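 note: plate controls were DMSO wells for no effect and camptothecin positive control wells for full effect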
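PC3M cells stably expressing PTB-GFP, 750–1000 cells/well, treated 16 h at 37 °C with compound (23 nl of library stock), in duplicate. After paraformaldehyde fixation and Hoechst stain, imaged at 20x; PNC prevalence scored by image analysis.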
The depositor's hits bear a star; ? = inconclusive; . = no result shown; [ ] = dose if it differs, or a comment. Shown are actives, neighbours in structure and some others; about 10% of the full set was active somewhere. Unless noted, calls come from the whole dose curve; as a rule, active = well fitted inhibition curve with a large enough effect (not every such curve was filed as active); inconclusive = small, poorly fitted or top-dose-only effect, or another doubt; inactive = no such curve, though single readings can be large or run the other way. Unless noted, % is set by controls: 0 for no effect and ±100 for the full control effect.

SMILES	ALDH1A1 inh	HPGD block	Lamin A splicing	12-hLO inh	PNC inhibitor
COc1ccc(Oc2ncc3nc(-c4ccccc4)c(=O)n(C4CC4)c3n2)cc1	?	?	.	1.9%	.
C/C(=N\NC(=O)COc1ccccc1-c1ccccc1)c1ccccn1	2.51µM*	.	?	.	.
CCOc1ccc(C(=O)NCc2nc3cccnc3n2Cc2cccc(OC)c2)cc1	.	.	-28.4%[46 µM]	.	.
COc1cccc(CNC(=O)C2=C(C)C(=O)OC23CCCCCC3)c1	.	.	-3.2%[46 µM]	.	.
Cc1ccc2[nH]c(=O)c(CN(Cc3cccs3)S(=O)(=O)c3ccc4c(c3)OCCO4)cc2c1	25.1µM*	-27.9%	-10.4%	-0.3%	?
O=C(NN1C(=O)/C(=C/C=C/c2ccccc2)SC1=S)c1ccncc1	4.47µM*	.	.	.	.
CC(=O)c1ccc(N2CCN(CC(=O)Nc3ccc(N4CCOCC4)cc3)CC2)cc1	4.1%	.	3.8%[46 µM]	.	.
S=C(Nc1cccnc1)Nc1cccc2cnccc12	12.6µM*	.	-2.6%[46 µM]	.	.
COc1ccc(-n2nnnc2SCC(=O)N2CCCc3ccccc32)cc1OC	25.1µM*	-15.4%	-12.5%	-2.9%	0.1
Cc1ccc(C(=O)C(NC(=O)c2ccco2)N2CCOCC2)cc1 (stereo unspecified)	28.2µM*	-16.6%	20.2%	1.4%	?
O=C(CSCc1ccc(F)cc1)N1CCc2c([nH]c3ccccc23)C1c1ccc(Cl)cc1 (stereo unspecified)	.	.	-22.3%[46 µM]	.	.
NC(=O)CSc1cn(Cc2ccccc2)c2ccccc12	7.94µM*	.	0.5%[9.22 µM]	.	.
C=CCN1C(=O)C(Cc2ccc(OC)cc2)S/C1=N/N=C/c1ccco1 (stereo unspecified)	7.08µM*	-24.9%	-6.6%	-7.1%	-24.3
O=C(c1ccco1)N1CCC[C@@]2(CCN(C(c3ccccc3)c3ccccc3)C2)C1	?	-2.8%	.	-16.0%	.
CC(=O)Nc1ccccc1-c1nc2ccccc2nc1OCC(=O)c1ccc(Br)cc1	11.5%	-8.0%	2.9%	2.1%	?
O=C(c1cnccn1)N1CCC2(CCCN(Cc3ccncc3)C2)CC1	-2.8%	-6.7%	.	2.0%	.
Cc1ccccc1C(=O)NC(=S)Nc1ccccc1C(F)(F)F	12.6µM*	-6.7%	5.2%	?	-26.5
NC(=O)c1ccccc1NC(=S)NC(=O)CCc1ccccc1	12.6µM*	28.2µM*	?	-2.2%	-108.4*
Cn1nnnc1SCCCNCc1ccccc1OCc1ccc(F)cc1	.	.	-16.2%[46 µM]	.	.
COCC(=O)N1CCC2(CC1)CN(C(=O)Nc1ccc(OC)cc1)C2	0.3%	-7.4%	.	0.3%	.
Cn1c(C(=O)OCC(=O)NCC2CCCO2)cc2sccc21 (stereo unspecified)	-23.0%	15.8µM*	-10.8%	-0.5%	?
CCCC12CN3CCN(CC(C3)/C1=N\NC(=O)c1ccccc1N)C2	?	?	?	2.1%	-5.0
Fc1ccc(/C=C2\CCCC3=C2NC(=S)NC3c2ccc(F)cc2)cc1 (stereo unspecified)	?	25.1µM*	-3.0%	?	31.2
COc1ccc(S(=O)(=O)NCc2cccs2)cc1	10µM*	-18.9%	-2.6%	11.3%	36.8
CCOC(=O)c1ccc(NC(=O)CSc2cc(-c3ccccc3)nc(C)n2)cc1	.	.	-1.7%[46 µM]	.	.
SMILES	ALDH1A1 inh	HPGD block	Lamin A splicing	12-hLO inh	PNC inhibitor
Cc1nn(-c2c(Cl)cc(Cl)cc2Cl)c(=O)c2ccccc12	-11.5%	12.6µM*	8.6%	-2.3%	-8.4
c1ccc(-n2c(SCC3CCCCO3)nnc2-c2cccs2)cc1 (stereo unspecified)	2.8%	.	3.0%	-10.7%	1.8
CCCn1c(=O)c(C(=O)NNS(=O)(=O)c2ccc(Cl)cc2)c(O)c2ccccc21	31.6µM*	-19.5%	?	-15.7%	12.1
COCCNC(=O)CSCc1nc(-c2ccc(SC)cc2)oc1C	?	?	8.6%	5.0%	-88.6*
CCC1CCCCN1C(=O)Cn1c(=O)n(CC2CCC(C(=O)NC)CC2)c(=O)c2sccc21 (stereo unspecified)	.	.	20.4%[46 µM]	.	.
Cc1ccccc1Nc1cccc2nonc12	-3.9%	-18.2%	-8.1%	-2.2%	-99.4*
COc1cc(/C=C2\SC(=O)N(Cc3ccc(F)cc3)C2=O)cc([N+](=O)[O-])c1O	0.708µM*	.	?	.	.
O=C(OCC1OC(OC(=O)c2cc(O)c(O)c(OC(=O)c3cc(O)c(O)c(O)c3)c2)[C@@H](OC(=O)c2cc(O)c(O)c(OC(=O)c3cc(O)c(O)c(O)c3)c2)C(OC(=O)c2cc(O)c(O)c(OC(=O)c3cc(O)c(O)c(O)c3)c2)C1OC(=O)c1cc(O)c(O)c(OC(=O)c2cc(O)c(O)c(O)c2)c1)c1cc(O)c(O)c(OC(=O)c2cc(O)c(O)c(O)c2)c1 (stereo partly specified)	?	3.16µM*	?	0.562µM*	.
S=C(NCc1cccs1)Nc1cccc(Cl)c1	5.3%	12.6µM*	-24.6%	-13.7%	2.3
Oc1sc(C=Nc2ccc(F)cc2)c2ccccc12	?	-6.8%	11.7%	?	?
CCn1c(-c2ccc(-c3ccccc3)cc2)c[nH]c1=S	?	?	-9.9%	-26.3%	-5.2
CCOC(=O)N1CCN(Cc2nc3c(c(=O)[nH]c(=O)n3C)n2CCCc2ccccc2)CC1	?	3.3%	-6.2%	6.9%	72.5
CCCC(C)NC(=O)COc1ccc(S(=O)(=O)N2CCCC2)cc1 (stereo unspecified)	-9.2%	.	.	.	.
O=C(c1ccco1)N1CCN(C(=O)C2Cc3ccccc3CN2S(=O)(=O)c2ccc(F)cc2)CC1 (stereo unspecified)	?	-3.0%	-4.6%	-0.8%	-0.1
O=C(CSc1nnnn1-c1ccccc1)NC(=O)Nc1ccc2c(c1)OCCO2	?	-7.0%	5.9%	-1.4%	-11.4
CCCCS(=O)(=O)N1C2=NC(C(=O)OC)=C(C(=O)OC)[C@@H]3N(C)c4ccccc4[C@]23C[C@H]1C(=O)OC	6.2%[13.5 µM]	-5.4%	-4.3%[9.22 µM]	0.1%[11.4 µM]	.
CC(=O)c1c[nH]c2ccc(C)cc2c1=O	-4.6%	-26.8%	?	3.6%	-86.7*
COc1ccc(NCc2nnc(SCC(=O)c3ccc(C)cc3)o2)cc1	28.2µM*	-23.1%	15.0%	-26.2%	55.9
COc1ccc(-c2nnc3ccc(SC)nn23)cc1	?	31.6µM*	?	0.9%	-11.9
CSc1ccc(CNc2ccc(Cl)cc2)cc1	-11.3%	2.2%	-4.9%	-3.6%	1.5
CC(C)CC(NC(=O)OCC1c2ccccc2-c2ccccc21)C(=O)O (stereo unspecified)	8.91µM*	-8.9%	5.4%	1.9%	.
Cc1nnc(SCC(=O)Nc2nc(-c3ccc(F)cc3)cs2)[nH]c1=O	4.7%	.	4.6%[46 µM]	.	.
COc1ccc(C(=O)N2CCN(c3ccccc3OC)CC2)cc1	-5.4%	.	.	.	.
CCN(CC(=O)Nc1c(F)cccc1F)C(=O)Cc1ccccc1	-0.1%	.	2.2%[46 µM]	.	.
COC(=O)c1ccc(Oc2c(C)oc3cc(OCc4cnn(-c5ccccc5)c4)ccc3c2=O)cc1	-10.7%	-19.7%	-4.4%	-0.6%	30.1
COc1ccc(NC(=O)CSc2nnc(CNc3ccc(F)cc3)o2)c(OC)c1	-12.4%	-14.9%	1.1%	2.3%	-3.3
c1cncc(-c2cncnc2-n2ccnc2)c1	4.8%	-1.3%	-6.4%	-3.2%	.
Cc1nc2cccnc2n1C1CCN(C(=O)Nc2ccccc2C(F)(F)F)CC1	.	.	9.6%[46 µM]	.	.
CCn1cc(S(=O)(=O)c2cc(C)cc(C)c2)c(=O)c2cc(F)c(N3CCC(C)CC3)cc21	.	.	4.4%[46 µM]	.	.
